Assay outcomes: PubChem, several laboratories
A selection: hits, their analogues and other compounds. The true share with any hit is near 5.3%.
PfM18AAP inh – PfM18AAP inhibitors, malaria aminopeptidase, primary screen, biochemical, QFRET, recombinant enzyme. 290,000 tested, 1.2% active. inhibition, % at 7.35 µM. M18 aspartyl aminopeptidase (Plasmodium falciparum 3D7). H-Glu-NHMec fluorogenic cleavage;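 active means inhibition above the campaign mean inhibition over all tested compounds plus 3 SD, cut at about 28% in these data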;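 further: 0% = plate median of test compound wells and 100% = 2 mM ZnCl2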
ALR inh – inhibitors of human ALR sulfhydryl oxidase, primary screen, biochemical, H2O2 detection, HRP-luminol luminescence, single point; inhibition, % (no concentration beside the values); AID 485317, 2010; purified ALR, DTT oxidation; 290,000 tested, 3.8% active;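 active means mean replicate inhibition above about 79%, with every replicate also reaching it, limit read from the data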
Target sequence (P55789 whole entry, looked up): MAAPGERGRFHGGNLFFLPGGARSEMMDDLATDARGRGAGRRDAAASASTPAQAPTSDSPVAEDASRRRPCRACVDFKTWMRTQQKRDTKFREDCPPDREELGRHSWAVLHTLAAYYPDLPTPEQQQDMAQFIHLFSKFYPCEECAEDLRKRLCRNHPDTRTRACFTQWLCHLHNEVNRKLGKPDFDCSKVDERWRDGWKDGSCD
HIF activator – HIF pathway transcriptional activators, primary screen, cell-based, U2OS HRE-luciferase, luminescence. U2OS HRE-luciferase reporter; normalized: DMSO 0%, desferrioxamine 100%. activation, % at 7.5 µM (by protocol). 300,000 tested, 0.32% active;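 active means mean activation of at least 10% of the iron chelator positive control signal, with at least half of replicates also reaching 10%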
Mot1-301 SUMO – yeast Mot1-301 growth rescue at high temperature, primary screen, SUMOylation pathway inhibitor project, S. cerevisiae, ATP luminescence, 38.5C. S. cerevisiae Mot1-301 growth rescue; percent above DMSO median, 100 means doubled. growth rescue, % at 18.8 µM. 320,000 tested, 1% active. AID 2716, 2010;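 active means every valid replicate shows activation above 250% relative to neutral control wells; inactive means the rest, any valid replicate at or below 250%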;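 further: OY570 slx delta 5 strain wells were the positive control but not used for scaling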
Numbers without * were called inactive; . = not tested or not shown.

SMILES | PfM18AAP inh | ALR inh | HIF activator | Mot1-301 SUMO
COc1ccc(/C=N/Nc2nc(N3CCCC3)nc(N3CCCC3)n2)cc1O | -8 | 99* | 0 | -4
COCc1cc(=O)n2[nH]c(-c3cccs3)cc2n1 | 1 | -6 | -1 | -5
O=C(/C=C/c1ccco1)Nc1ccccc1N1CCCC1 | -13 | 99* | 0 | 2
O=C(COC(=O)c1cc(=O)[nH]c2ccccc12)NCc1ccccc1Cl | . | -13 | . | -3
COc1ccc(C2CC23N=C(c2ccccc2)OC3=O)cc1 (configuration not stated) | 0 | 97* | 0 | 33
Cn1ccnc1SCC(=O)Nc1cccc(C(F)(F)F)c1 | -1 | 100* | 1 | 3
CCN(CC)C(=O)CSc1nc2ccc(NC(=O)CSc3nnc(N)s3)cc2s1 | 0 | -10 | 0 | -10
CN(C)c1ccccc1C(=O)N1CCCC(Nc2ccc(F)cc2)C1 (configuration not stated) | -4 | 99* | -1 | -4
CCOc1cc(C(=O)Nc2ccncc2)cc(OCC)c1OCC | -9 | -1 | 0 | -7
CCN(CC)CCn1c2c(c(SCC(=O)Nc3ccc(F)c(F)c3)nc1=O)CCC2 | . | 92* | 1 | -17
COC(=O)CSc1nnc(C)n1-c1ccc(C)cc1 | 15 | 4 | -1 | -7
COc1ccc(-c2cn(-c3ccc(C)c(Cl)c3)c(=S)[nH]2)cc1OC | 22 | . | -12 | -4
CCOC(=O)C1CCCN(C2=NC(=O)/C(=C/c3ccc(OC)cc3)S2)C1 (configuration not stated) | 0 | -2 | -1 | 1
Cc1cccc(Nc2nc(N)nc(CCl)n2)c1C | 18 | 91* | 0 | -3
Cc1c(N=NC2=C(O)CCCC2=O)c(=O)n(-c2ccccc2)n1C | 32* | -19 | 0 | -17
N#C/C(=C/c1cccc([N+](=O)[O-])c1)C(=O)Nc1ccccc1O | 5 | 96* | 0 | -2
CN1/C(=C/C=C(/C#N)C(N)=O)C(C)(C)c2ccccc21 | -9 | 92* | 1 | 10
CN(C)c1ccc(/C=C2\SC(=O)N(CCc3nnc(N)s3)C2=O)cc1 | 11 | 97* | -3 | -10
COc1cc(SC#N)ccc1N=Cc1c(C)[nH]n(-c2ccc(C)c(C)c2)c1=O | -3 | 94* | 1 | -14
O=C(CCS(=O)(=O)c1ccc(Br)cc1)NCCC1=CCCCC1 | -8 | -7 | . | 0
COc1cccc(CC(=O)OCC(=O)NC(=O)c2ccc(OC(F)F)cc2)c1 | . | -1 | -16 | 5
COc1ccc(C(=O)Nc2nc(C)c(C)s2)cc1OC | -3 | 99* | 5 | -3
CCOC(=O)CSC1=NC(=O)/C(=C/c2ccc(OC)cc2)S1 | 21 | 99* | . | 31
Nc1cc(-c2ccc(Cl)cc2)nn1-c1ccccc1 | 1 | 0 | 5 | 21
CCOc1ccc2oc(C(=O)OC(C(=O)NC(N)=O)C(C)C)c(C)c2c1 (configuration not stated) | -19 | -1 | 0 | 270
SMILES | PfM18AAP inh | ALR inh | HIF activator | Mot1-301 SUMO
CC(C)c1nnc(N2C(=O)c3oc4ccccc4c(=O)c3C2c2ccco2)s1 (configuration not stated) | 4 | 2 | 0 | -7
Oc1ccc(-c2ccccc2)cc1CN1CCCCCC1 | 7 | 27 | -11 | 341*
COc1cc(/C=N/NC2=NCCCCC2)ccc1O | 4 | 95* | 1 | 36
COc1ccc(CCNC(=O)C2CCCN(S(=O)(=O)c3ccc(F)cc3)C2)cc1OC (configuration not stated) | 1 | 0 | 1 | -21
COC(=O)c1c(SCC(=O)Nc2ccc(C)cc2)nc(=O)[nH]c1C | 7 | 53 | 0 | 5
C#Cc1cccc(NC(=O)c2ccc(Cl)cc2Cl)c1 | 4 | -5 | 5 | -5
CCOCCCNC(=O)C1(O)c2ccccc2NC(=O)N1c1ccc(Cl)cc1 (configuration not stated) | 7 | -9 | 1 | -14
CCCC(=O)Nc1ccc(NCc2ccc(C)s2)cc1 | 1 | 91* | -1 | 8
O=S(=O)(Nc1nc2ccccc2nc1-[n+]1cccc(N=C([O-])c2ccccc2Cl)c1)c1ccccc1 | 0 | 1 | 0 | 4
CCN1CCN(c2sc(S(C)(=O)=O)nc2S(=O)(=O)c2ccc(C)cc2)CC1 | 6 | -1 | 0 | 1
Cc1noc(NS(=O)(=O)c2ccc(NC(=O)CSc3nnc(-c4ccccc4)n3C3CCCCC3)cc2)c1C | 6 | 98* | 0 | -2
O=C(O)COc1ccccc1/C=N/NC(=O)CSc1nnc(SCc2cccc3ccccc23)s1 | 3 | 97* | 1 | .
CCN(CC)c1ccc(/C=N/N=C(N)N)c(O)c1 | 29* | 76* | 1 | 123
CN(C)c1ccc(/C=N/NC(=O)C(=O)N2CCCCCC2)cc1 | 10 | 99* | 1 | -15
CCCCn1c(SCC(=O)N(C)C2CCS(=O)(=O)C2)nc2cc(S(N)(=O)=O)ccc21 (configuration not stated) | 1 | -1 | 0 | 53
CCC(C)(C)n1nnnc1C(c1ccncc1)N1CCC(Cc2ccccc2)CC1 (configuration not stated) | 3 | . | -1 | 30
O=C(O)c1ccccc1C(=O)NNc1ccc(Cl)cc1 | 2 | 99* | 0 | 177
Oc1cccc(C(=S)N2CCN(Cc3ccccc3)CC2)c1 | 29* | 19 | 0 | .
CCOc1ccc2nc(N3CCC(C(=O)N4CCN(C5CCCCC5)CC4)CC3)sc2c1 | -1 | -17 | 2 | 5
N#C/C(=C/c1ccc(F)cc1)S(=O)(=O)c1ccccc1 | -9 | -19 | 1 | -9
C=CCOc1cccc(C(=O)N2CCCC(Nc3ccc(F)cc3)C2)c1 (configuration not stated) | 9 | 59 | 0 | -12
CCn1cc(C(=O)NCCCOC)c(=O)c2cc(S(=O)(=O)N3CCCC3)ccc21 | 1 | -29 | 1 | -15
Cc1ccc(Oc2ccc(C=O)cn2)cc1 | 2 | . | 1 | 2
CN(CC(=O)Nc1ccncc1)S(=O)(=O)c1ccccc1 | -6 | -13 | 0 | 546
O=C(CCC1CCCC1)c1c(O)c2ccccc2oc1=O | 5 | 93* | 1 | -1
CC(=O)c1cccc(NC(=O)CN(C)S(=O)(=O)c2cccc3nsnc23)c1 | 4 | -3 | 14* | 30
COc1cc(/C=N/NC(=O)C(=O)N2CCCCCC2)ccc1O | 1 | 99* | 0 | -17
Cc1ccc(NC2CCCN(C(=O)c3ccccn3)C2)cc1C (configuration not stated) | 9 | 99* | 0 | 4
CC(C)c1ccc(Nc2nc(Cl)nc(NCCO)n2)cc1 | -4 | 97* | -2 | -4
